Screening data from PubChem.
PfHsp40 rescue: restores yeast growth despite PfHsp40 toxicity; S. cerevisiae expressing PfHsp40, growth rescue, ATP luminescence; growth rescue, % at 12.5 µM; 340,000 compounds, 0.68% hits; in the data active = growth rescue above about 28%, passing the limit was not always enough;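 note: yeast W303a lacking pdr1 and pdr3 grown in galactose medium; growth measured after three days at 30 °C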
SSB-PriA inh: blocks PriA binding to SSB C-terminal tail; AID 1272365; AlphaScreen SSBct-PriA binding, biotinylated peptide; 430,000 compounds, 0.6% hits; inhibition, % at 33 µM; in the data active = inhibition mostly above about 37%, no sharp cut-off; inactive = mostly below about 20%;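 note: plate controls were negative control peptide for no effect and reference peptide for full effect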
Mtb hypoxia rep: inhibitors of hypoxia-regulated fluorescent reporter in Mycobacterium tuberculosis; M. tuberculosis hypoxia-regulated fluorescent reporter, fluorescence; fluorescence inhibition, % (concentration not given with the values); 300,000 compounds, 0.1% hits; AID 1159583; in the data active = fluorescence inhibition mostly above about 23%, no sharp cut-off; inactive = mostly below about 17%
Sa ugtP lethal: compounds lethal to S. aureus RN4220 ugtP deletion mutant; growth inhibition, % (test concentration not listed); OD600 growth, 16 h; 330,000 compounds, 0.54% hits; AID 1259309; in the data active = growth inhibition above about 68%;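 note: plate controls were untreated wells for no effect and antibiotic for full effect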
DUSP3 inh: DUSP3 (human) phosphatase inhibition | 290,000 compounds, 0.52% hits | inhibition, % at 13.3 µM | recombinant VHR phosphatase, pNPP absorbance | AID 1654 | P51452; in the data active = inhibition above about 50%
Target sequence (P51452 whole entry, looked up): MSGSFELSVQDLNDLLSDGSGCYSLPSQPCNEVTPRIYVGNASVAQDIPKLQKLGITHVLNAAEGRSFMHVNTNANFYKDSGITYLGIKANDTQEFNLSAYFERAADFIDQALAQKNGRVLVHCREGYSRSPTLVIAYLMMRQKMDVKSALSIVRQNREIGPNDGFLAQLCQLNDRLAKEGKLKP
Sa RN4220 lethal: kills Staphylococcus aureus RN4220; inhibition, % (no concentration beside the values); 330,000 compounds, 0.33% hits; S. aureus RN4220 growth, OD600, 16 h; in the data active = inhibition above about 85%;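 note: plate controls were untreated cells for no effect and reference antibiotic for full effect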
An asterisk follows results filed as active; . = no result shown; ! = not confirmed by another sample. The list is not random: actives were taken first. Their share in the collection is about 1.8%.

SMILES	PfHsp40 rescue	SSB-PriA inh	Mtb hypoxia rep	Sa ugtP lethal	DUSP3 inh	Sa RN4220 lethal
COc1ccc(OC)c(S(=O)(=O)NCC(c2cccc3ccccc23)N2CCOCC2)c1 (configuration not stated)	.	-3	.	.	.	.
CC(C)COC(=O)c1ccc2c(c1O)C(=O)c1ccccc1C2=O	3	10	5	93*	10	92*
CN1C(=O)Cc2cc(S(=O)(=O)N3CCN(c4cccc(C(F)(F)F)c4)CC3)ccc21	-1	2	-8	4	52*	3
Cc1ccc(C)c(N(C(=O)c2csnn2)C(C(=O)NC2CCCCC2)c2ccccn2)c1 (configuration not stated)	0	-2	8	3	50*	0
Cc1cc2c(cc1C)CSC(c1ccc3ccccc3c1O)SC2	2	5	10	9	-8	-1
COC(=O)CSC1CCN(C(=O)Cc2ccc(NC(C)=O)cc2)C1 (configuration not stated)	.	-3	.	.	.	.
CC1CCC(C(C)C)C(OC(=O)COC(=O)c2cccn2C)C1 (configuration not stated)	-1	-4	.	23	15	3
O=C(NN=Cc1c[nH]c2ccccc12)c1cc(-c2ccc(-c3ccccc3)cc2)n[nH]1	.	-8	4	28	.	87*
CC(C)[C@H](Nc1ccc(C(F)(F)F)cc1[N+](=O)[O-])C(=O)O	-1	-1	14	8	-8	13
Cn1nc(C(F)(F)F)c(/C=N/OC(=O)c2ccccc2Cl)c1SCc1ccc(Cl)cc1	52*	.	.	.	-15	.
CCCCCCSc1ccc([C@H]2N[C@@](C)(C(=O)OC)[C@H]3C(=O)N(C)C(=O)[C@@H]23)cc1	39*	-5	.	.	.	.
Cn1c(=O)c2c(O)cc(=O)n(-c3ccccc3)c2n(C)c1=O	-1	-7	.	6	51*	-1
Cc1nn(-c2nc3ccccc3[nH]2)c(=O)c2ccccc12	-6	-4	1	-3	14	5
CCOc1ccc(N2CC(C(=O)Nc3ccc(S(=O)(=O)N4CCCCC4)cc3)CC2=O)cc1 (configuration not stated)	2	-12	8	0	.	0
COC1=C(Nc2ccccc2OC)C(=O)c2ccccc2C1=O	1	68*	-9	7	4	28
Cc1ccc2sc(NNC(=O)c3ccc(S(=O)(=O)N4CCCC4)cc3)nc2c1C	.	11	.	.	.	.
Cc1cc2cc(CNS(=O)(=O)N(C)C)ccc2[nH]1	0	46*!	5	-5	8	-7
O=C(Nc1nc(-c2ccc3c(c2)OCCO3)cs1)c1coc2ccccc2c1=O	.	7	.	.	.	.
COc1cc(NC(=O)c2ccc3c(c2)OCCO3)ccc1NC(=O)c1cccs1	71*	1	-10	10	14	4
Cc1ccc2nc3sc(Nc4ccc(C)c(C)c4)nn3c(=O)c2c1	.	-3	.	.	.	.
COc1ncc(NS(=O)(=O)c2ccccc2Cl)cn1	.	-11	.	.	.	.
COc1ccc2c(c1O)C(=O)c1ccccc1C2=O	.	.	.	.	-6	.
O=C(NCCc1ccc(Cl)cc1)c1ccc(CS(=O)Cc2ccc(Cl)cc2)o1 (configuration not stated)	0	-1	7	99*	-9	-2
c1csc(-c2nc3c4ccccc4c4ccccc4c3[nH]2)c1	-1	13	3	90*	8	81
CC(=O)OCC1=C(C(=O)O)N2C(=O)[C@@H](NC(=O)Cc3ccccc3)[C@H]2SC1	0	-2	.	.	.	.
SMILES	PfHsp40 rescue	SSB-PriA inh	Mtb hypoxia rep	Sa ugtP lethal	DUSP3 inh	Sa RN4220 lethal
O=C(c1cccc(F)c1)N(CCCn1ccnc1)c1nc2ccc(Cl)cc2s1	.	52*	.	.	.	.
CCNC(=O)NC(=O)C(C)N1C(=O)NC(c2ccccc2)(c2ccccc2)C1=O (configuration not stated)	0	11	-1	6	55*	5
Cc1ccc(CNC(=O)CC2CSc3nc4c(c(=O)n32)CCCC4)cc1 (configuration not stated)	.	9	.	.	.	.
CC1CCC(C(C)C)C(OC(=O)C[n+]2cccc(C(N)=O)c2)C1 (configuration not stated)	0	-20	.	-1	-1	0
Cc1ccc(-c2csc(NC(=O)c3cccc(C)c3)c2C(=O)O)cc1	60*	-7	-9	-17	.	9
CCCCC(=O)NN=C(C)C1=C(C)C(C)(C)OC1=O	.	-8	-1	3	.	1
Cc1cc(C)cc(OCCNS(=O)(=O)c2cc([N+](=O)[O-])ccc2Cl)c1	.	36*	.	.	.	.
O=C(CCc1ccccc1)NC(=S)Nc1ccccc1[N+](=O)[O-]	6	39*	8	22	14	1
COc1ccc(Cl)cc1C(Nc1cccnc1)c1ccc2cccnc2c1O (configuration not stated)	89*	69	7	7	18	21
CCC(CC)n1ccc(C(=O)Nc2nc(-c3ccccn3)cs2)n1	.	3	.	.	.	.
CCC(CO)Nc1ncnc2c1cnn2-c1ccc(OC)cc1 (configuration not stated)	-1	115*	10	8	-13	0
COc1ccccc1Sc1nc(-c2ccccn2)ncc1OC	1	23	1	-1	19	10
CSC(=S)N/N=C(/c1ccccc1)c1ccccn1	.	108*	.	.	.	.
COc1ccc(C(=O)CSc2ncccc2-c2nc3ccccc3[nH]2)cc1	.	-2	.	.	.	.
CCN(CC(=O)Nc1ccc(NC(C)=O)cc1)C(=O)C(c1ccccc1)c1ccccc1	1	-8	6	2	51*	2
O=C(CSc1cn(CCNC(=O)c2ccc(Cl)cc2Cl)c2ccccc12)Nc1cc(C(F)(F)F)ccc1Cl	.	-19	.	.	.	.
N#Cc1nc(Cc2ccccc2)oc1NCc1ccccc1Cl	0	40*	.	-6	-12	-8
COc1ccc(C(CC(=O)c2ccco2)Sc2cccc3cccnc23)cc1OC (configuration not stated)	.	81*	.	.	.	.
CC(=NNC(=O)c1cc(-c2cccs2)nc2ccccc12)c1ccccn1	.	85*	11	-3	.	6
